In the library only some 21% were active in any assay of this set; here they are far more common.
Gal4-VP16 FLuc: Gal4-VP16 reporter inhibition counter-screen. Drosophila S2 Gal4-VP16 UAS-luciferase, luminescence, 20 h. Potency, µM (doses to about 53.6 µM), for the others: at the top dose activity, negative = inhibition, actives largely listed as inhibitors. hit rate 3.5% among 310,000;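 note: Gal4-VP16 expression switched on by copper sulfate through the metallothionein promoter; potency is the fitted concentration of half-maximal effect; nearly all actives have a fitted effect of over 50% in size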
ELG1 repair inh: blocks ELG1-dependent DNA repair in HEK293T cells | HEK293T ELG1-luciferase reporter, luminescence, 16 h; DNA damage induced by 5-fluorouridine | Potency, µM (doses to about 46.1 µM), for inactives: at the top dose activity change, negative = inhibition, usual class: inhibitors | hit rate 2.3% among 330,000 | AID 504467; note: potency is the fitted concentration of half-maximal effect; nearly all actives have a fitted effect of over 55% in size
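5-Fluorouridine DNA damage + compound/DMSO, 2,000 cells/well, 16 h, 37 °C/5% CO2. ONE-Glo, 30 min RT, luminescence. Readout = decrease in reporter signal.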
IL1B secr inh: inflammasome signaling inhibition, IL-1 beta readout; hit rate 4.7% among 360,000; AID 743279; THP-1 LPS/ATP IL-1B secretion, AlphaLISA, 16 h; hits give low values; activity change, % at 57.5 µM; in the data active = activity change below about -50%; inconclusive = mostly about -30% to -49%
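Secreted IL-1B measured by AlphaLISA bead assay after 16 h compound exposure of THP-1 cells; compounds (final up to 57.5 uM) added 1 h before LPS (250 ng/mL) and ATP (1.25 mM) stimulation; lower signal means less secretion.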
RORg inh: ROR gamma (mouse) transcription inhibition. Drosophila S2 Gal4-RORgamma UAS-luciferase reporter, 20 h. Potency, µM (doses to about 53.6 µM), for the others: top-dose activity change, negative = inhibition, usual class: inhibitors. hit rate 5.4% among 310,000. AID 2551; note: potency is the fitted concentration of half-maximal effect; nearly all actives have a fitted effect of over 60% in size
Target sequence (P51450 whole entry, looked up, the tested form may be a part): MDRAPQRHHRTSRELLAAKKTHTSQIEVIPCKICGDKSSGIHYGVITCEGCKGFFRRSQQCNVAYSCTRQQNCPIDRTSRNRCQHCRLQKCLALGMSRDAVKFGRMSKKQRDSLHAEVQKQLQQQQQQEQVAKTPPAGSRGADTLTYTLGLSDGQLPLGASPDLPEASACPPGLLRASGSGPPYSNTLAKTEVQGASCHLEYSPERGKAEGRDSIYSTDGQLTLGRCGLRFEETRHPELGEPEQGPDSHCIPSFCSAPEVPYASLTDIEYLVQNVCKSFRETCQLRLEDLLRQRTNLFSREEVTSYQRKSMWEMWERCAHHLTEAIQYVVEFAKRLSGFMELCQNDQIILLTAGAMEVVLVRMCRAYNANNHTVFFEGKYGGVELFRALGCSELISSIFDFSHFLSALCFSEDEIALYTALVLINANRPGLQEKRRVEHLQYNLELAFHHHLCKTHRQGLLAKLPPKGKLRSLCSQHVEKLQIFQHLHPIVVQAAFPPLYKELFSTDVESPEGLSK
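Stable Schneider cell line, Gal4 DNA-binding domain fused to ROR gamma, UAS-luciferase. Cmpd 1 hr RT → CuSO4 700 uM final → 20 hr RT → luciferase reagent 10 min → luminescence.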
TDP1 cell noCPT: qHTS for Inhibitors of human tyrosyl-DNA phosphodiesterase 1 (TDP1): qHTS in cells in absence of CPT; hit rate 15% among 420,000; Potency, µM (top dose mostly 46.2 µM), for inactives: at the top dose activity change, negative = growth inhibition, hits mostly inhibitors; DT40 Tdp1-/- hTDP1 cells, no CPT, ATP luminescence, 48 h; note: potency is the fitted concentration of half-maximal effect; nearly all actives have a fitted effect of over 55% in size
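Stably hTDP1-transfected Tdp1-null chicken DT40 cells were treated with library compounds minus camptothecin and grown for at least 48 hr at 37 °C, after which cellular ATP was quantified by luminescence.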
DT40 TDP1 CPT: DT40-hTDP1 cell growth loss with CPT; chicken DT40 Tdp1-/-;hTDP1 cells + 20 nM CPT, ATP luminescence, 48 h; Potency, µM (highest dose often 46.2 µM), for the others: at the highest dose activity change, negative = growth inhibition, usual class: inhibitors; hit rate 12% among 420,000; note: potency is the fitted concentration of half-maximal effect; nearly all actives have a fitted effect of over 55% in size
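Chicken DT40 Tdp1-/- cells stably complemented with human TDP1 were seeded at 400 cells/well in medium containing 20 nM camptothecin, exposed to pin-transferred compounds, and grown at 37 °C for at least 48 hr. Viability was read as ATP luminescence.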
The depositor's hits bear a star; u = inconclusive; x = not tested or not shown; [ ] = remark or other dose. Unless noted, calls come from the whole dose curve; as a rule, active = well fitted curve in the direction sought with a large enough effect; inconclusive = small, poorly fitted or top-dose-only effect, or another doubt; inactive = no such curve, though single readings can be large; an effect the other way counts as inactive or inconclusive. % is set by controls: 0 for no effect and ±100 for the full control effect.

SMILES	Gal4-VP16 FLuc	ELG1 repair inh	IL1B secr inh	RORg inh	TDP1 cell noCPT	DT40 TDP1 CPT
O=C(CS(=O)(=O)c1ccc(Cl)cc1)Nc1nnc(-c2cccs2)o1	u	14%	40	14µM*	11%	15%
Oc1ccccc1-c1cc(C(F)(F)F)[nH]n1	3%	-21%	x	u	x	x
COC(=O)C(NC(=O)CCc1nnc2ccc(N3CCCCC3)nn12)C(C)C (configuration not stated)	3%	u	-6	1%	12%	-16%
CCC1(C)NC(c2ccc3c(c2)OCO3)=CC(c2ccccc2O)N1 (configuration not stated)	x	x	x	x	11µM*	u
CCCCOc1ccc(S(=O)(=O)n2nc(C)c(S(=O)(=O)N3CCC(C)CC3)c2C)cc1	x	x	x	x	-12%	-19%
COc1cc(C(=O)Nc2cccc(OCc3cc(=O)n4cc(C)sc4n3)c2)cc(OC)c1OC	x	x	x	x	-30%	-29%
COc1ccccc1CN1C[C@@H]2C[C@@H](C3=Cc4cccc(OC)c4OC3)N3CCC[C@@]23C1=O	9%	u	-17	1%	u	u
Cc1ccc(C(=O)COC(=O)C2C3C=CC(C3)C2C(=O)OCC(=O)c2ccc(C)c(C)c2)cc1C (configuration not stated)	-5%	13µM*	-53*	u	u	u
Cc1ccc2c(c1)N(C(=O)NCc1ccccc1)CCO2	x	x	x	x	-8%	0%
CN(C)c1ccc(/C=C/c2nnnn2-c2ccccc2)cc1	3%	u	u	u	u	u
C/C(CCc1ccc2c(c1)OCO2)=N\NC(=S)NC(C)C	4.5µM*	1%	-10	2.2µM*	16µM*	18µM*
COc1ccc(C2=C(c3ccc(OC)c(OC)c3)CN3CCCCC3C2)cc1 (configuration not stated)	x	9%	-4	x	u	u
CO[C@H]1COC(=O)[C@@H](C)COC(=O)[C@@H](Cc2ccccc2)NC(=O)C/C=C\[C@H]1C	-11%[10 µM]	x	x	-18%[10 µM]	x	x
NC(N)=NCc1cccc(I)c1	-3%	2%	0	-9%	2.9µM*	6.5µM*
CC(C)(C)N(Cc1ccccc1)C(=O)COC(=O)C1CC(=O)N(Cc2ccccc2)C1 (configuration not stated)	x	x	3	x	u	u
O=C(NCCC1CCCCN1S(=O)(=O)c1ccccc1)C(=O)Nc1ccccc1 (configuration not stated)	x	-9%	-16	x	u	u
CC1(C(=O)NCc2ccccc2)CN(S(C)(=O)=O)CC(=O)N1C1CCN(Cc2ccccc2)CC1 (configuration not stated)	x	x	-26	x	1%	1%
Cc1cc(N2CCN(C)CC2)nc2ccc(NC(=O)c3ccc(C(C)(C)C)cc3)cc12	x	x	x	x	4.6µM*	7.3µM*
O=C(Nc1ccc(Cl)cc1)Nc1cccnc1	15%	u	-22	u	u	16µM*
COc1ccc(-c2csc(NC3OC(=O)c4c3ccc(OC)c4OC)n2)cc1OC (configuration not stated)	7.9µM*	-22%	x	3.5µM*	15µM*	9.2µM*
CCOC(=O)c1ccc(Oc2cc(C)nc(SC)n2)cc1	-11%	0%	25	-34%	9.2µM*	8.2µM*
COc1ccc(-c2nc3cnc(OC)nc3n(CCC#N)c2=O)cc1	8%	x	x	-9%	-3%	-8%
COc1ccc(Cc2n[nH]c(=S)n2C)cc1Br	-7%	-9%	-68*	38%	-10%	1%
Cc1ccccc1N1CCN(C(=O)c2ccc(Oc3ccc(C(F)(F)F)cn3)cc2)CC1	u	u	-73*	u	13µM*	8.9µM*
COC1C(O)COC1/C=C/c1ccccc1 (configuration not stated)	-1%[10 µM]	x	x	-3%[10 µM]	x	x
SMILES	Gal4-VP16 FLuc	ELG1 repair inh	IL1B secr inh	RORg inh	TDP1 cell noCPT	DT40 TDP1 CPT
CC(C)Cn1c(SC(C)C(=O)NCC2CCCO2)nc2ccc(Cl)cc2c1=O (configuration not stated)	x	-2%	0	x	u	u
COc1cccc(C(=O)Nn2c(-c3cccs3)nc3ccccc3c2=O)c1OC	-3%	u	25	u	u	-20%
CCCC(=O)Nc1ccc(Sc2ccc([N+](=O)[O-])cc2)cc1	u	-23%	u	u	2.3µM*	2.3µM*
COc1cc2c(cc1OC)C(=O)CCC2	x	x	0	x	16µM*	15µM*
Cc1ccccc1N(C(=O)CCCC(=O)Nc1ccccn1)C(C(=O)NC1CCCC1)c1ccc(O)cc1 (configuration not stated)	2%	-3%	3	21%	u	-10%
Cc1ccc(NCc2cc3cc4c(cc3n(CC(=O)Nc3ccc(C)cc3)c2=O)OCCO4)cc1	x	x	x	x	8.2µM*	7.3µM*
Cc1ccc(S(=O)(=O)N2CCCCC2CCNC(=O)C(=O)Nc2ccccc2F)cc1 (configuration not stated)	x	-24%	67	x	5.8µM*	6.5µM*
COc1ccc(-c2cn3nc(N4CCCC(C(=O)Nc5ccc(C)c(C)c5)C4)sc3n2)cc1 (configuration not stated)	x	x	x	x	12µM*	u
NS(=O)(=O)c1ccc(CCNC(=O)/C=C/c2cccc([N+](=O)[O-])c2)cc1	2%	-11%	12	0%	u	u
COc1ccc(C(=O)NCC(c2cccs2)N2CCc3ccccc32)cc1OC (configuration not stated)	x	u	-12	x	21µM*	u
CN1OC[C@@H]2CN(Cc3cc(Cl)cc(Cl)c3)[C@H](c3cccc(-c4ccccc4)c3)C[C@@H]21	x	x	-25	x	4%	-22%

From PubChem
